What all share (assay): NCI-60 one-dose screen, 48 h (100 = growth as untreated, 0 = no growth, -100 = all killed)
What all share (conditions): 10 µM unless noted

Assay [1] relates to HCT-15 colon.
In assay [2] the test system is HT29 colon.
Assay [3] has as its system SNB-75 CNS.
In assay [4] the test system is SNB-19 CNS.
Assay [5] relates to U251 CNS.
In assay [6] the test system is PC-3 prostate.
Assay [7] relates to SK-MEL-5 melanoma.
The test system of assay [8] is UACC-62 melanoma.
In assay [9] the test system is LOX IMVI melanoma.
For assay [10], the system named is SK-MEL-28 melanoma.

The structures appear in SMILES notation. The panel holds about 83,000 compounds, 20% with a hit somewhere; the sample as a whole holds those more often.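 96-well plates, one dose, 48 hours. Percent growth reported; active if below 10.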 Values without a mark were called inactive. Active and inactive are the calls of the source.

The results in this text go back to PubChem BioAssay (NCI).

For the compound `COc1cc2c(cc1OC)C(=O)/C(=C/c1cccc(OCC(=O)c3ccccc3)c1)C2`, the growth in [1] is 83.4%; in assay [2] it was 42.1%; in assay [3], 85.2%; in [4], 93.3%; in [5] it was 74.2%; in assay [6], 62%. Besides, the growth was 67.6% in [7], 68.1% in assay [8], 72.3% in assay [9] and 107% in [10].

Consider `COc1ccc2c(c1)[n+](=O)c(/C=C/C(=O)c1cc(OC)c(OC)c(OC)c1)c(C)n2[O-]`, for which the growth in assay [1] is 11%; in [2], 47%; in assay [3], 68.7%; in assay [4], 97%; in assay [5], 53.7%; in assay [6], 55.2%. Besides, the growth is 93.4% in assay [7], 63.8% in [8], 51.3% in [9] and 71.6% in assay [10].

As to `COc1ccc(C2=NN(C=O)C(c3cccc(Nc4ccnc5cc(Cl)ccc45)c3)C2)cc1` (stereo not given), the growth in assay [1] is 16.6%; in assay [2], 4.88% (active); in [3], 8.36% (active); in assay [4], 40%; in assay [5], 19.6%; in assay [6], 22.8%. Besides, the growth in [7] is -21.5% (active); in assay [8], 32.3%; in assay [9], 25%; in [10], 50.6%.

With `Oc1c(Cl)cc(Cl)c(Cl)c1Cc1c(O)c(Cl)cc(Cl)c1Cl`, the growth was 11.5% in assay [1]; 13.1% in [2]; 46.9% in assay [3]; 23% in assay [4]; 15% in assay [5]; -6.08% (active) in [6]. Moreover, the growth in assay [7] is -72.7% (active); in [8], 2.95% (active); in assay [9], 26.2%; in assay [10], 22.4%.

For `CCCCCN(CCCCC)CCCNc1c2c(nc3ccc(Cl)cc13)CCCC2`, the growth in assay [1] is 32.5%; in assay [2], 1.62% (active); in assay [3], 47.9%; in assay [4] it was 60.8%; in [5], 35%; in [6] it was 41.7%. Also, the growth in [7] is 23.4%; in [8], 51%; in assay [9], 14%; in assay [10], 71.2%.

On to `C[C@H]1c2cccc(O)c2C(O)=C2C(=O)[C@]3(O)C(O)=C(C(N)=O)C(=O)[C@@H](N(C)C)[C@@H]3[C@@H](O)[C@@H]21`, for which the growth was 31.2% in assay [1]; 39.6% in assay [2]; 47.3% in assay [3]; 69.9% in assay [4]; 33.1% in [5]; 42.3% in assay [6]. In addition, the growth in assay [7] was 9.29% (active); in [8], 34.1%; in assay [9] it was 31.5%; in [10], 65.4%.

Turning to `O[N+]1=CC=CCC1=S.On1ccccc1=S.[Zn]`, the growth is -57% (active) in [1]; -47.5% (active) in assay [2]; -75.3% (active) in assay [3]; -93% (active) in assay [4]; -86.8% (active) in assay [5]; -50.8% (active) in assay [6]. The growth in [7] was -93.5% (active); in assay [8], -78.3% (active); in [9] it was -70.3% (active); in assay [10] it was -87.3% (active).

As for `COc1ccc(C(=O)COc2cccc(/C=C3\COc4ccc5ccccc5c4C3=O)c2)cc1`, the growth was 88.6% in assay [1]; 60.8% in [2]; -6.64% (active) in [3]; 66.9% in assay [4]; 68.3% in [5]; 48.2% in assay [6]. Also, the growth in [7] was 67.6%; in assay [8] it was 74.5%; in assay [9], 57.6%; in [10], 106%.

In the case of `O=C(CN1CCN(c2ccc(Cl)cc2)CC1)N1CCN(c2nnc(-c3ccccc3)c(-c3ccccc3)n2)CC1`, the growth in assay [1] is 42.3%; in assay [2], 29.2%; in assay [3], 65.8%; in assay [4], 60%; in [5] it was 45.8%; in assay [6], 12.1%. The growth in assay [7] was -9.45% (active); in [8] it was 53%; in [9], 38.5%; in assay [10] it was 83%.

For `CCOC(=O)c1cc2oc(/C=C/c3cc(=O)c4cc(Cl)ccc4o3)cc2[nH]1`, the growth was 105% in assay [1]; 96.6% in [2]; 73% in [3]; 92.1% in [4]; 92.5% in [5]; 85.2% in assay [6]. The growth in [7] is 68.2%; in [8] it was 75.8%; in assay [9], 101%; in assay [10], 91.4%.

On to `Cc1cc(Br)c(C)cc1Br`, for which the growth in assay [1] is 101%; in assay [2] it was 94.2%; in assay [3], 100%; in assay [4], 108%; in [5] it was 98.9%; in assay [6], 95.8%. In addition, the growth in assay [7] was 96.9%; in assay [8], 102%; in assay [9] it was 97.6%; in [10], 103%.

`c1ccc(-c2oc(-c3ccccc3)c3ccccc23)cc1`: the growth was 108% in assay [1]; 118% in [2]; 110% in assay [3]; 105% in assay [4]; 98.9% in [5]; 82.8% in assay [6]. Also, the growth was 104% in assay [7], 98.6% in assay [8], 88.5% in assay [9] and 125% in [10].

Turning to `CC(C)CNc1nc(N=[N+]=[N-])nc(NCC(C)C)n1`, the growth in assay [1] is 54% [100 µM]; in assay [2], 60.4% [100 µM]; in [3] it was 37.3% [100 µM]; in assay [4], 54.8% [100 µM]; in assay [5], 61.9% [100 µM]; in assay [6], 23.3% [100 µM]. The growth in [7] was 54.6% [100 µM]; in assay [8] it was 59.1% [100 µM]; in assay [9], 72.6% [100 µM]; in assay [10] it was 76.9% [100 µM].
